From the supplement of paper PMC6609913
Counter-ions that a name gives are not always drawn. ± gives the standard deviation of the averaged measurements. In all, about 1,300 compounds were measured (“normalised cell viability”: median about 1, lowest 2% from about 0.14 on). This is one part of a sample in which the lowest values are shown more often than they occur.

Test system: V-C8 (BRCA2-deficient hamster cells)
Test: normalised cell viability (fraction of plate median); higher = more viable cells (less toxic)
Conditions: 5 µM
Procedure, shortened: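 Hamster V-C8 cells lacking BRCA2 and V-C8 cells with BRCA2 restored were seeded in 96-well plates. Library drugs (10 mM DMSO stocks) were added 24 h later at 5 μM in 100 μl medium, next to DMSO control wells, for 3 days (screen 1) or 6 days (screen 2). Cell viability was read by resazurin assay, median-plate normalised (modified robust per cent of sample), and triplicate wells were averaged.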

SMILES | normalised cell viability (treatment time: 3 days) | normalised cell viability (treatment time: 6 days)
O=C1[C@H](CC[C@H](O)c2ccc(F)cc2)[C@@H](c2ccc(O)cc2)N1c1ccc(F)cc1 [Ezetimibe] | 1.02 ± 0.093 | 1.03 ± 0.022
CC(=O)OC[C@H]1O[C@@H]([S-])[C@H](OC(C)=O)[C@@H](OC(C)=O)[C@@H]1OC(C)=O.CCP(CC)CC.[Au+] [Auranofin] | 0.117 ± 0.0046 | 0.141 ± 0.0027
COC(=O)C1=C(C)NC(C)=C(C(=O)OCC(C)C)C1c1ccccc1[N+](=O)[O-] (stereo unspecified) [Nisoldipine] | 0.889 ± 0.059 | 0.894 ± 0.019
Cc1cc(NS(=O)(=O)c2ccc(N)cc2)no1 [Sulfamethoxazole] | 1.02 ± 0.028 | 0.959 ± 0.076
CN(C)CCn1nnnc1SCC1=C(C(=O)O)N2C(=O)[C@@H](NC(=O)Cc3csc(N)n3)[C@H]2SC1 [Cefotiam hydrochloride] | 0.996 ± 0.028 | 1.12 ± 0.093
COC(=O)CCc1ccc(OCC(O)CNC(C)C)cc1 (stereo unspecified) [Esmolol hydrochloride] | 1.04 ± 0.077 | 0.939 ± 0.08
C#C[C@]1(O)CC[C@H]2[C@@H]3CCc4cc(OC)ccc4[C@H]3CC[C@@]21C [Ethynylestradiol 3-methyl ether] | 0.844 ± 0.02 | 0.886 ± 0.17
OCCN1CCN(CC/C=C2/c3ccccc3Sc3ccc(Cl)cc32)CC1 [Zuclopenthixol hydrochloride] | 0.605 ± 0.014 | 0.61 ± 0.032
Clc1ccc(CO/N=C(\Cn2ccnc2)c2ccc(Cl)cc2Cl)c(Cl)c1 [Oxiconazole Nitrate] | 0.807 ± 0.043 | 0.898 ± 0.043
Cc1ccnc2c1NC(=O)c1cccnc1N2C1CC1 [Nevirapine] | 0.942 ± 0.023 | 0.994 ± 0.039
CN1CCN(C(c2ccccc2)c2ccc(Cl)cc2)CC1 (stereo unspecified) [Chlorcyclizine hydrochloride] | 0.947 ± 0.019 | 0.979 ± 0.073
CC(=O)[C@@]12O[C@](C)(c3ccccc3)O[C@@H]1C[C@H]1[C@@H]3CCC4=CC(=O)CC[C@]4(C)[C@H]3CC[C@@]12C [Algestone acetophenide] | 0.915 ± 0.05 | 0.945 ± 0.094
CCC(Cc1c(I)cc(I)c(N)c1I)C(=O)O (stereo unspecified) [Iopanoic acid] | 0.999 ± 0.036 | 1.07 ± 0.033
Cc1ccccc1N1C(=O)c2cc(S(N)(=O)=O)c(Cl)cc2NC1C (stereo unspecified) [Metolazone] | 1.11 ± 0.073 | 1.06 ± 0.07
Cc1cccc(N(C)C(=S)Oc2ccc3ccccc3c2)c1 [Tolnaftate] | 1 ± 0.041 | 0.983 ± 0.02
N=C(N)c1ccc(OCCCCCOc2ccc(C(=N)N)cc2)cc1 [Pentamidine isethionate] | 0.596 ± 0.07 | 0.597 ± 0.085
C=CCOC(Cn1ccnc1)c1ccc(Cl)cc1Cl (stereo unspecified) [Enilconazole] | 0.93 ± 0.04 | 0.943 ± 0.015

SMILES | normalised cell viability (treatment time: 3 days) | normalised cell viability (treatment time: 6 days)
CCc1cccc(CC)c1NC(=O)CN(CC(=O)O)CC(=O)O [Etifenin] | 1.07 ± 0.047 | 1.04 ± 0.043
Nc1ccn([C@@H]2CS[C@H](CO)O2)c(=O)n1 [Lamivudine] | 0.147 ± 0.0082 | 0.139 ± 0.012
O=C1c2c(O)ccc(O)c2C(=O)c2c(NCCNCCO)ccc(NCCNCCO)c21 [Mitoxantrone dihydrochloride] | 0.143 ± 0.0017 | 0.116 ± 0.011
CN(C)CCN1C(=O)c2ccccc2N(C)c2ccccc21 [Dibenzepine hydrochloride] | 0.191 ± 0.011 | 0.215 ± 0.0073
CC(C)NC[C@@H](O)COc1cccc2ccccc12 [(R)-Propranolol hydrochloride] | 0.914 ± 0.085 | 1.06 ± 0.085
O=C(O)CCNC(=O)c1ccc(/N=N/c2ccc(O)c(C(=O)O)c2)cc1 [Balsalazide Sodium] | 0.973 ± 0.027 | 0.953 ± 0.13
NC(=O)c1cnccn1 [Pyrazinamide] | 1.12 ± 0.057 | 1.05 ± 0.071
CO[C@H]1/C=C/O[C@@]2(C)Oc3c(C)c(O)c4c(c3C2=O)C2=NC3(CCN(CC(C)C)CC3)NC2=C(NC(=O)/C(C)=C\C=C\[C@H](C)[C@H](O)[C@@H](C)[C@@H](O)[C@@H](C)[C@H](OC(C)=O)[C@@H]1C)C4=O [Rifabutin] | 0.973 ± 0.096 | 0.876 ± 0.032
CCCC(=O)Nc1ncnc2c1ncn2[C@@H]1O[C@@H]2COP(=O)(O)O[C@H]2[C@H]1OC(=O)CCC [Bucladesine sodium salt] | 0.995 ± 0.021 | 1.04 ± 0.014
CN1C2CCCC1CC(NC(=O)c1nn(C)c3ccccc13)C2 (stereo unspecified) [Granisetron] | 0.973 ± 0.092 | 1.03 ± 0.051
CC(NCCC(c1ccccc1)c1ccccc1)c1ccccc1 (stereo unspecified) [Fendiline hydrochloride] | 0.197 ± 0.018 | 0.496 ± 0.16
Cc1c(N)c(=O)n(-c2ccccc2)n1C [Ampyrone] | 1.01 ± 0.12 | 1.06 ± 0.055
Nc1ccn([C@H]2CC[C@@H](CO)O2)c(=O)n1 [Zalcitabine] | 1.02 ± 0.059 | 1.04 ± 0.044
C[C@@H]1NC(=O)NC1=O [Methylhydantoin-5-(L)] | 1 ± 0.089 | 1.07 ± 0.013
CC(CCc1ccc(O)cc1)NCCc1ccc(O)c(O)c1 (stereo unspecified) [Dobutamine hydrochloride] | 1.01 ± 0.031 | 0.976 ± 0.027
CC1(C)[C@@H](OC(=O)CCC(=O)O)CC[C@]2(C)[C@H]3C(=O)C=C4[C@@H]5C[C@@](C)(C(=O)O)CC[C@]5(C)CC[C@@]4(C)[C@]3(C)CC[C@@H]12 [Carbenoxolone disodium salt] | 1 ± 0.041 | 1.15 ± 0.26
